# Shiga inhibitor: blocks Shiga toxin action in Vero cells; Vero cells, Shiga toxin protein synthesis inhibition reporter; inhibition, % at 38.7 µM; 9.2% of 290,000 active; AID 2315; in the data active means inhibition mostly above about 28%, no sharp cut-off; inactive means mostly below about 43%; further: 0% is about no effect
# CHX counter: counter-screen for Shiga toxin inhibitors: cycloheximide protein synthesis inhibition | cell reporter, cycloheximide protein synthesis inhibition counterscreen | max response, % | 12% of 300,000 active; in the data active means max response mostly above about 13%, no sharp cut-off; inactive means mostly below about 14%; further: read at 38.3 µM for the half of the compounds with a filed dose; 0% is about no effect
# Pf growth 48h: P. falciparum growth inhibition at 48 hours (one generation); P. falciparum luciferase growth in erythrocytes, 48 h; Potency, µM (top dose mostly 28.7 µM), inactives show at the top dose activity change, negative = inhibition, hits mostly inhibitors; 5.9% of 310,000 active; further: potency means the concentration at half of the fitted maximal effect; on the % scale 0 is the no-effect control and ±100 the full control effect
#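 Compounds are pin-transferred into medium, infected erythrocytes (2% hematocrit, 0.1% parasitemia final) are added, and plates sit one parasite generation at 37 C in 5% CO2. Detection reagent is then added and luminescence measured.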
# Sm TGR inh: inhibitors of Schistosoma mansoni thioredoxin glutathione reductase; Potency, µM (highest dose often 114 µM), for inactives: at the top dose activity change, negative = inhibition, actives largely listed as inhibitors; purified TGR, DTNB reduction, TNB absorbance 405 nm; 3% of 360,000 active; Q962Y6; further: potency means the concentration at half of the fitted maximal effect; on the % scale 0 is the no-effect control and ±100 the full control effect; nearly all actives have a fitted effect of over 60% in size
#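 First, TGR (20 nM dispensed) and NADPH were mixed with compound. Second, a 15 min room-temperature incubation followed. Third, further NADPH and then DTNB were added to start the reaction. Finally, TNB absorbance was monitored kinetically.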
# NS1 inh: blocks influenza NS1 protein function. AID 2326. 0.4% of 270,000 active. Potency, µM (series often up to 46.1 µM), without a hit: at the highest dose activity, positive = more growth; calls by dose curve; further: potency means the concentration at half of the fitted maximal effect; actives are rising curves; nearly all actives have a fitted effect of over 50% in size
#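 A cell-based growth assay was used: compounds that relieve NS1-induced slow growth of budding yeast raise OD600. Assay medium was yeast nitrogen base with ammonium sulphate and -URA supplement, pH 6.0, with 2% galactose.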
# Pf growth 96h: P. falciparum growth inhibition at 96 hours; P. falciparum luciferase reporter growth, 96 h; Potency, µM (highest dose often 28.7 µM), for inactives: at the top dose activity change, negative = inhibition, hits mostly inhibitors; 6.9% of 320,000 active; AID 504834; further: potency means the concentration at half of the fitted maximal effect; on the % scale 0 is the no-effect control and ±100 the full control effect
#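 P. falciparum expressing integrated firefly luciferase grown in erythrocytes (2% hematocrit, 0.05% parasitemia final) with compounds for 96 hours at 37 C, 5% CO2. Growth inhibition read as loss of luminescence after adding luciferase detection reagent.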
# Numbers without * were called inactive; ? = inconclusive; · = no result given; [ ] = remark or other dose. Compounds with a hit are over-represented: about 21% of the library has one in this group of screens. Unless noted, the call rests on the fitted dose curve; in most records, active means well fitted curve in the direction sought with a large enough effect; inconclusive means small, poorly fitted or top-dose-only effect, or another doubt; inactive means no such curve, though single readings can be large; an effect the other way counts as inactive or inconclusive.
SMILES,Shiga inhibitor,CHX counter,Pf growth 48h,Sm TGR inh,NS1 inh,Pf growth 96h
O=C(COC(=O)c1ccc2c(c1)C(=O)N(CCc1ccccc1)C2=O)Nc1ccc(OC(F)F)cc1,32.4,6.0,1.7%,-3.9%,7.4%,9.9%
COc1ccc(-c2csc3nc(-c4cccnc4)nc(Cl)c23)cc1OC,-7.9,4.0,11.7µM*,7.7%,1.7%,6.57µM*
O=C(CC1C(=O)NCCN1C/C=C/c1ccccc1)NCCCC1CCCC1 (configuration not stated),74.6*,37.3*,25.1%,11.2%,1.8%,?
NC(=S)NN=C1c2cc(OCCN3CCOCC3)ccc2-c2ccc(OCCN3CCOCC3)cc21,-13.0,0.4,3.29µM*,-1.6%,5.1%,78.2%
CCOC(=O)c1c[nH]c2c(C)cc(C)cc2c1=O,-6.9,-1.9,5.22µM*,9.2%,14.3%,9.9%
Cc1nc2ccc(NC(=O)N3CCN(c4ccccn4)CC3)cc2s1,70.1,6.6,-16.0%,3.6%,-14.0%,?
CCC(C(=O)NC1CCCCC1)N(Cc1cccs1)C(=O)c1snc(C(N)=O)c1N (configuration not stated),25.1,0.8,-3.7%,-1.8%,·,?
CCN(CC)CCn1c(SCC(=O)NCc2ccco2)nc2c(sc3ccccc32)c1=O,26.8,0.9,?,31.6µM*,3.3%,·
CCOc1cc(N2CCOCC2)c(OCC)cc1NC(=O)CN1C(=O)NC2(CCCCC2)C1=O,·,·,?,-48.6%,·,-25.7%
CCN(CC)C(=S)SCc1csc(CC(=O)Nc2ccccc2C)n1,-4.6,-4.1,?,2.9%,-1.9%,?
O=C(CCc1ccc(S(=O)(=O)N2CCOCC2)cc1)Nc1ccc2c(c1)OCCO2,49.0*,14.3*,?,0.3%,3.3%,?
N/C(=N\OC(=O)CCC1CCCC1)c1cccnc1,18.6,14.8*,37.9%,4.4%,-6.3%,?
COc1cccc(C(=O)Nc2c(C(=O)N3CCN(c4ccc(F)cc4)CC3)oc3ccccc23)c1,·,·,·,-8.8%,·,·
CSCCC(NC(=O)c1ccccc1)C(=O)N1CC=C(c2ccccc2)CC1 (configuration not stated),10.7,10.6,9.28µM*,-5.2%,-15.1%,?
CN(C)c1ccc(NC(N)=S)cc1,17.1,4.2,16.4%,0.6%,19.4%,233.5%
COc1ccccc1/C=N/N1C(=O)C(CC(=O)Nc2ccc([N+](=O)[O-])cc2OC)SC1=Nc1cccc(C)c1C (configuration not stated),-3.0,-2.3,3.7µM*,·,7.7%,?
O=C(NCC(=O)N1CCN(c2ccccc2)CC1)c1ccccc1,53.4*,10.7*,62.8%,2.8%,3.2%,38.4%
CCOC(=O)N1CCN(C(=O)Nc2ccc3nc(C)sc3c2)CC1,30.7,16.5*,0.0%,1.4%,-14.6%,·
C#CC(C)OC(=O)Nc1cccc(Cl)c1 (configuration not stated),41.0*,32.0*,·,·,·,·
COc1ccc(N2CCN(C(=O)c3cc4c(C)nc5ccccc5c4o3)CC2)cc1,-1.0,-2.7,2.1%,-14.9%,-18.9%,0.828µM*
COc1cccc(C2c3[nH]c4ccccc4c3CCN2CCCn2cccn2)c1 (configuration not stated),-4.5,-2.3,?,-3.4%,1.6%,?
CCCCC(=O)Nc1ccc2oc(-c3cccnc3)nc2c1,60.4*,30.7*,43.5%,-0.7%,-16.8%,75.5%
O=C(N/N=C/C1CC=CCC1)c1ccc(O)cc1O (configuration not stated),34.2,71.4*,5.3%,4.3%,4.9%,44.7%
Oc1cc(Cc2ccccc2)cnc1CN1CCOCC1,37.9,0.9,2.94µM*,?,-6.3%,?
C[C@@]12CCC[C@@](C)(C(=O)O)C1CC[C@@]13C[C@@H](NCc4ccccc4)[C@@](C)(CCC12)C3 (some centres not stated),·,·,?,-0.3%,·,?
SMILES,Shiga inhibitor,CHX counter,Pf growth 48h,Sm TGR inh,NS1 inh,Pf growth 96h
COC(=O)C1=C(C)N(c2cc(C)cc(C)c2)/C(=C/c2ccco2)C1=O,40.7,23.5,8.28µM*,?,·,4.9%
Cc1ccc(/C=C/C(=O)Nc2ccc(Cl)cc2Cl)cc1,·,·,·,3.9%,·,·
CCn1c(COc2ccccc2)nnc1SCC(=O)NC1CC1,-2.1,-0.5,?,-12.4%,2.8%,-12.1%
NS(=O)(=O)OCC1CCCCC1,-4.0,-2.9,0.0%,-0.6%,1.1%,1.7%
O=C(CC1SC(=O)N(c2ccccc2)C1=O)Nc1cccc2ccccc12 (configuration not stated),37.7,20.7*,-0.4%,?,18.2%,20.1%
O=C(Nc1ccc2oc(-c3ccccc3)nc2c1)c1ccccc1F,58.5*,19.8*,135.5%,-20.2%,6.0%,?
Nc1sc2c(c1C(=O)c1ccc(Cl)cc1)CCCC2,12.8,7.5,·,·,·,·
COc1cccc(CSc2nc3ccccc3[nH]2)c1,68.1,29.9*,149.7%,-26.8%,-20.0%,159.7%
O=C(Nc1cccc2ccccc12)NC1CCCCC1,-5.2,1.2,45.2%,-3.4%,2.5%,0.828µM*
CCN1CCc2c(sc(NC(=O)c3ccc(S(=O)(=O)N4CCOCC4)cc3)c2C(N)=O)C1,-9.0,-3.2,?,1.2%,-45.4%,?
CC[C@H](C)[C@H](NC(=O)[C@H](CC(=O)O)NC(=O)[C@H](CC(N)=O)NC(=O)[C@@H](NC(=O)[C@H](CCCNC(=N)N)NC(=O)[C@@H](NC(=O)[C@@H](NC(=O)[C@@H](NC(=O)[C@@H](NC(=O)[C@H](CCCCN)NC(=O)[C@@H](NC(=O)[C@H](CC(C)C)NC(=O)[C@@H](NC(=O)[C@H](CCCCN)NC(=O)[C@@H](NC(=O)[C@H](CC(=O)O)NC(=O)[C@H](CC(=O)O)NC(=O)[C@H](CCC(N)=O)NC(=O)[C@@H](NC(=O)[C@H](CCCCN)NC(=O)[C@H](CCC(N)=O)NC(=O)[C@@H](NC(=O)[C@@H]1CCCN1C(=O)[C@@H](N)C(C)C)[C@@H](C)CC)C(C)C)[C@@H](C)O)[C@@H](C)O)[C@@H](C)CC)[C@@H](C)O)[C@@H](C)CC)C(C)C)[C@@H](C)O)[C@@H](C)CC)C(=O)N[C@@H](CO)C(=O)N[C@@H](Cc1cnc[nH]1)C(=O)N[C@H](C(=O)N[C@@H](CCC(N)=O)C(=O)N[C@@H](CO)C(=O)N[C@H](C(=O)N[C@@H](CO)C(=O)N[C@@H](CO)C(=O)N[C@@H](CCCCN)C(=O)N[C@@H](CCC(N)=O)C(=O)N[C@@H](CCCCN)C(=O)O)C(C)C)[C@@H](C)O,-4.0,-4.5,·,·,·,·
O=C(NCCCN1CCOCC1)c1ccc2c(c1)N(Cc1c(F)cccc1Cl)C(=O)c1ccccc1S2,-4.6,-9.2,?,1.3%,-3.1%,?
Cc1cc(NC(c2cccnc2)c2c(C)[nH]c3ccccc23)no1 (configuration not stated),-2.0,-1.7,-13.0%,2.82µM*,-2.6%,?
CC(C)Cn1c(N)c(C(=O)CSc2cc(Cl)ccc2Cl)c(=O)n(C)c1=O,-9.1,-0.5,-13.7%,-3.2%,2.9%,-10.4%
COc1ccc(C2CC(c3cccs3)=NN2C(=O)CN2CCCCC2)cc1 (configuration not stated),26.0*,10.5,-1.1%,9.7%,·,-25.3%[5.75 µM]
O=C(NCc1ccccc1)c1cccnc1,-8.9,1.0,10.2%,4.9%,2.5%,-2.7%
COc1cccc(NC(=O)CSc2nc3ccccc3nc2N2CCCC2)c1,56.9*,36.9*,?,-17.2%,-3.7%,0.5%
CC(C)OCCCNC(=S)Nc1ccc(S(N)(=O)=O)cc1,-3.0,2.5,-8.2%,-28.5%,14.8%,-6.9%
Clc1ccc(CNc2ncnc3onc(-c4ccc(Cl)cc4)c23)cc1,·,·,·,0.5%,·,·
CCSc1nn(CC(=O)Nc2cccc(Cl)c2)c(N)c1S(=O)(=O)c1ccc(OC)cc1,·,·,·,6.5%,·,·
CN(Cc1ccccc1)C(=O)CCS(=O)(=O)c1ccc2c(c1)n(C)c(=O)c(=O)n2C,-1.7,-3.0,-5.3%,22.4µM*,5.4%,-22.2%
CC(C)CNC(=S)NNC(=O)c1ccco1,20.1,2.6,5.4%,-6.3%,12.2%,-24.7%
O=C(CCC(=O)Nc1nnc(C2CCCCC2)s1)NCc1cccs1,22.2,6.4,20.0%,4.7%,5.6%,10.4µM*
O=[N+]([O-])c1ccc(/C=N/Nc2nc(N3CCCC3)nc(N3CCCC3)n2)o1,3.2,7.2,·,-35.6%,-8.4%,10.4µM*

# Compound activity as filed in PubChem BioAssay.
